The list is not random: actives were taken first. Their share in the collection is about 3.8%.
Bfl-1 A1 inh: inhibitors of the anti-apoptotic protein A1, read as caspase activation; AID 2462; 330,000 compounds, 0.066% hits; MEF A1-2A-BIM cells, Caspase-Glo 3/7 luminescence, 3 h; percent of clofoctol response, vehicle zero; caspase activation, % (test concentration not listed);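 active means over half of replicate activation scores above 10%, or exactly half above 10 with the replicate mean above 10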
697 NFkB inh: lowers PMA/ionomycin-induced NF-kB signal in 697 B cells; 697 B-cell NF-kB luciferase reporter, 16 h; AID 435022; 330,000 compounds, 0.33% hits; inhibition, % at 4 µM; in the data active means inhibition above about 35%
Mdm2 MdmX PPI: inhibitors of human Mdm2/MdmX interaction; inhibition, % at 8 µM; 330,000 compounds, 3% hits; AID 485346; SaOS-2 split-luciferase Mdm2/MdmX complementation, luminescence; O15151+Q00987;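 active means inhibition of at least 50% at 8 µM in the primary screen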
Target sequence (O15151 whole entry, looked up): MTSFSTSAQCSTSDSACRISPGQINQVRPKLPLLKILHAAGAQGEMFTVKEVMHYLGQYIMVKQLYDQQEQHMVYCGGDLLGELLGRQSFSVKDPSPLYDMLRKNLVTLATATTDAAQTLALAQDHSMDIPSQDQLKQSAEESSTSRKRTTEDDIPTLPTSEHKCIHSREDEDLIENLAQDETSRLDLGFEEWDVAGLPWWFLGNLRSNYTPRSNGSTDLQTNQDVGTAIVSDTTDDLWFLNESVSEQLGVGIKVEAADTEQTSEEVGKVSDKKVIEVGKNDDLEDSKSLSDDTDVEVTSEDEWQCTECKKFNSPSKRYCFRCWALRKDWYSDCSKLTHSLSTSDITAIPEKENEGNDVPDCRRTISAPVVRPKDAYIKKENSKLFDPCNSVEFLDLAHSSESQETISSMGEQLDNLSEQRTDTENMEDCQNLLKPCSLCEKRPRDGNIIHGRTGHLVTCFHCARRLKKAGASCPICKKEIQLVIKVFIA
Target sequence (Q00987 whole entry, looked up): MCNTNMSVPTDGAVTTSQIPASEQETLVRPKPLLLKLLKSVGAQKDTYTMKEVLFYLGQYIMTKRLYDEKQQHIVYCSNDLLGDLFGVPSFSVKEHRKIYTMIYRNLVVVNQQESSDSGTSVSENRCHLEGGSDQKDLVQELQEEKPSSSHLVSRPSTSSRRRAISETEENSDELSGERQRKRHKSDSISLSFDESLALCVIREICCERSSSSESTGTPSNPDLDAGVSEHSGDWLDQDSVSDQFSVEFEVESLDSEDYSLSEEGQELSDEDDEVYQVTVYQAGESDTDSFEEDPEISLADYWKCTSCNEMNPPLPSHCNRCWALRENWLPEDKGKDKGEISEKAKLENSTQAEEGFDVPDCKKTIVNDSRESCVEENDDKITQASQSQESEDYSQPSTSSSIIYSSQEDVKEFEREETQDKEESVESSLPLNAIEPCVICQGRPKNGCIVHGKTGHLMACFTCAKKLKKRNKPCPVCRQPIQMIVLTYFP
NTR1 ag: NTR1 (human) agonism | AID 493036 | P30989 | 330,000 compounds, 0.17% hits | NTR1-U2OS beta-arrestin-GFP spot imaging, agonist mode | activation, % at 20 µM;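 active means activation at or above 40% of the spot to cytoplasm intensity ratio, with at least 20 cells analyzed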
Beta apoptosis: beta cell apoptosis inhibition; INS-1E cytokine-induced death, ATP luminescence, 48 h; percent of positive-control rescue, neutral wells zero; protection from apoptosis, % (concentration not given with the values); 300,000 compounds, 0.8% hits; AID 435005;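 active means Every replicate reaches about 75%, or at least half do and their mean reaches it too, limit read from the data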;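 further: higher means more ATP so stronger rescue from cytokine killing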
Jurkat NFkB inh: lowers PMA/ionomycin-induced NF-kB signal in Jurkat cells; PMA/ionomycin-induced NF-kB luciferase reporter, luminescence; inhibition, % at 4 µM; 330,000 compounds, 0.53% hits; in the data active means inhibition above about 50%
Jurkat NFkB conf: inhibitors of the PMA/ionomycin-induced NF-kB reporter in Jurkat cells, retest | shares compounds with Jurkat NFkB inh | Jurkat NF-kB luciferase, 16 h | inhibition, % at 4 µM | 2,700 compounds, 27% hits | AID 435020;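 active means inhibition reaching about 45% at 4 µM in either replicate, limit read from the data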
697 NFkB conf: inhibitors of the PMA/ionomycin-induced NF-kB reporter in 697 B cells, retest | shares compounds with 697 NFkB inh | 697 B-cell NF-kB luciferase, 16 h | inhibition, % at 4 µM | 2,000 compounds, 35% hits | AID 449746; in the data active means inhibition mostly above about 28%, no sharp cut-off; inactive means mostly below about 22%
Numbers stand for hits; . = inactive; ? = inconclusive; / = not tested or not shown.

SMILES | Bfl-1 A1 inh | 697 NFkB inh | Mdm2 MdmX PPI | NTR1 ag | Beta apoptosis | Jurkat NFkB inh | Jurkat NFkB conf | 697 NFkB conf
Cc1ccc(S(=O)(=O)N2CCOCC2)cc1NC(=O)COC(=O)CCc1c[nH]c2ccccc12 | . | . | . | . | . | . | / | /
CCCCNc1nc(N)nc(-c2cc(Cl)ccc2O)n1 | . | . | . | . | . | . | / | .
Cc1ccn2cc(-c3cccc([N+](=O)[O-])c3)nc2c1 | . | . | . | . | . | . | . | /
Cc1cc(C(=O)Nc2ccc3ccccc3c2)c(C)o1 | . | . | . | . | . | . | . | /
Cc1cc(NNC(=O)Nc2cccc(Cl)c2)nc2c1c(C)nn2C | . | 58 | . | . | . | 53 | 56 | 56
S=C(Nc1ccccc1)N1CCC(Cc2ccccc2)CC1 | . | . | . | . | / | . | / | /
Cc1ccc(F)c(N=Cc2c(O)c3ccccc3oc2=O)c1 | . | . | . | . | . | . | / | /
O=C(Nc1ccc(N2CCN(C(=O)c3ccc(Cl)cc3)CC2)cc1)c1ccc2c(c1)OCCO2 | . | 39 | . | . | . | 58 | 57 | .
O=C(/C=C\Nc1ccccc1Br)c1ccc2c(c1)OCO2 | . | . | . | . | . | . | . | .
COc1ccc(Nc2c3ccccc3nc3ccccc23)cc1 | . | . | . | . | . | . | / | /
c1csc(-c2nc(-c3ccc(-c4ccon4)s3)no2)c1 | . | . | . | . | . | . | / | .
CC(C)Nc1ncnc2c1cnn2-c1ccc(Cl)cc1 | . | . | . | . | / | . | . | .
O=S1(=O)C=C(Sc2nc3ccccc3s2)c2ccccc21 | ? | . | . | . | 121.8 | 96.8 | 92.3 | .
CCN1CCN(c2nc3c(c(=O)[nH]c(=O)n3C)n2Cc2ccccc2F)CC1 | . | . | . | . | / | . | / | /
Cc1ccnc(NC(=O)Nc2cccc(F)c2)c1 | . | . | . | . | . | . | . | .
CCCCn1c(N)c(N(CC)C(=O)c2ccc(C#N)cc2)c(=O)[nH]c1=O | . | . | . | . | . | . | / | /
N/C(=N\OC(=O)c1ccc(Cl)cc1)c1ccn[nH]1 | . | . | . | . | . | . | . | /
COc1ccc(CC(=O)Oc2ccc(F)c(F)c2)cc1S(=O)(=O)N1CCOCC1 | . | . | . | . | . | . | / | /
CCc1cc(C(=O)NC2CCCN(Cc3ccccc3F)C2)n(C)n1 (stereo not given) | / | . | . | . | / | . | / | /
COc1cc(-c2nnc(SCC(=O)NC3CCCC3)n2C)cc(OC)c1O | . | . | . | . | . | . | / | /
O=C(OCc1nnc(-c2ccc(Cl)cc2)o1)c1ccc(O)cc1 | . | . | . | . | . | . | / | /
CCOC(=O)c1sc(NC(=O)c2ccccc2)cc1C | . | . | . | . | . | . | . | /
O=C(COc1ccc(C(=O)NCCc2ccccc2)cc1)Nc1ccccc1 | . | . | . | . | . | . | / | /
COCCN(C(=O)CNC(=O)c1ccco1)C(C(=O)NC1CCCCC1)c1cccnc1 (stereo not given) | . | . | . | . | . | . | / | /
CCN(CC)S(=O)(=O)c1cc(NC(=O)CNc2cccc(S(=O)(=O)N3CCCC3)c2)ccc1C | . | . | . | . | 88.8 | 57.2 | 60.2 | /
SMILES | Bfl-1 A1 inh | 697 NFkB inh | Mdm2 MdmX PPI | NTR1 ag | Beta apoptosis | Jurkat NFkB inh | Jurkat NFkB conf | 697 NFkB conf
CCCN=C(C)c1c(-c2ccccc2)[nH]n(-c2nc3ccccc3s2)c1=O | . | . | . | . | . | . | / | /
N#C/C(=N\Nc1ccc(Cl)cc1)C(=N)N1CCCCC1 | . | . | . | . | . | . | . | /
CC1CCCN(S(=O)(=O)c2ccc(NC(=O)C3CC(=O)N(c4ccccc4)C3)cc2)C1 (stereo not given) | . | . | . | . | . | . | / | /
CN(C)c1ccc(N/C=C/C(=O)c2ccccc2)cc1 | . | . | . | . | . | . | . | /
Cc1[nH]c2ccccc2c1C(=O)C(=O)N1c2ccccc2CC1C (stereo not given) | . | . | . | . | . | . | / | /
COc1cccc(CN(C)C(=O)c2ccc(OCC(=O)Nc3cccc(C(F)(F)F)c3)c(OC)c2)c1 | . | . | . | . | . | 55.8 | 61.5 | /
C/C(=N\Nc1ccc(C(=O)O)cc1)c1ccc(Br)cc1 | . | . | . | . | . | . | / | .
O=C(Nc1ccc(-c2nc3cc(Cl)ccc3o2)cc1)C1CCCO1 (stereo not given) | . | . | . | . | . | . | . | .
Nc1nc(C2CCOCC2)cs1 | . | . | . | . | . | . | / | /
O=C(Cn1c(=O)oc2cc(S(=O)(=O)N3CCCC3)ccc21)N1CCc2ccccc2C1 | . | . | . | . | . | . | / | /
COc1cc(SC)ccc1C(=O)Nc1ccc2ncccc2c1 | . | . | . | . | . | . | . | .
CCCCOC(=O)Nc1nc2ccccc2s1 | . | . | . | . | . | . | . | /
O=C(/C=C/Nc1ccccc1)c1ccc(Cl)cc1Cl | . | . | . | . | . | . | . | .
COc1cc(OC)cc(C(=O)NCCCCCCNC(=O)c2cc(OC)cc(OC)c2)c1 | . | . | . | . | . | . | / | /
O=C(NCCSc1ccccc1)c1ccc(Br)cc1 | . | . | . | . | . | . | . | /
CN(C)c1ccc(N=Nc2cccc(F)c2)cc1 | . | . | . | . | . | . | . | /
Nc1ccccc1-c1nnc(-c2ccc(-c3ccccc3)cc2)o1 | . | . | . | . | . | . | . | /
N#Cc1ccccc1CCN1C(=O)c2ccccc2C1=O | . | . | . | . | . | . | / | /
Cc1ccc(OCCC(=O)OCC(=O)Nc2c(C)nn(-c3ccccc3)c2C)cc1 | . | . | . | . | . | . | / | /
c1ccc(-c2nnc(-c3ccccc3)o2)cc1 | . | . | . | . | . | . | / | /
CCN(CC)c1ccc(NC(=O)c2ccc(Br)o2)cc1 | . | . | . | . | . | . | . | /
CC1(c2ccc3ccccc3c2)NC(=O)N(CC(=O)N2CCN(Cc3ccc(C#N)cc3)CC2)C1=O (stereo not given) | / | 48 | . | . | / | 58 | 68 | 103
Cc1ccccc1C(=O)Nc1ccnn1C1CCN(C(=O)c2cnsn2)CC1 | . | . | . | . | . | . | / | /
CC(=Nc1ccccc1)c1sc2ccccc2c1O | . | . | . | . | . | . | . | .
COc1cccc(CNC(C)(C)CO)c1OCc1ccc(Cl)cc1 | . | . | . | . | . | . | / | /
CCCC(=O)N(Cc1cc(=O)[nH]c2ccccc12)c1ccc(C)cc1C | . | . | . | . | . | . | / | /
CCCCN(C(=O)c1ccc(NC2CC2)c([N+](=O)[O-])c1)c1c(N)n(CC(C)C)c(=O)[nH]c1=O | . | . | . | . | . | . | / | /
NC(=O)c1c(NC(=O)c2cc3ccccc3o2)sc2c1CCC2 | . | . | . | . | . | . | . | /
Cc1cc(NC(=O)c2cc3cccc([N+](=O)[O-])c3[nH]2)ccc1F | . | . | . | . | . | . | . | /
